We go through 18 compounds from PubChem BioAssay.

As usually defined, the inhibition is the relative decrease from the control value, in per cent. By AC50 is commonly meant the concentration at which the activity in the assay is half-maximal. One may read the remaining activity as the signal under treatment as a percentage of the control signal. The term IC50 denotes the concentration needed to halve the response being measured.

Results filed as inconclusive are left out. For some assays here: Results with a measured potency or affinity are listed apart. The source made the active and inactive calls. Unless noted, no rule for the calls is given here.

The nature of assay [1]: inhibitors of Cryptococcus chitosan production, flow cytometry, Cibacron Brilliant Red staining (AID 1347148).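 Also: compound exposure lasted three days at 37 degrees C.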 Particulars: Cryptococcus neoformans chitosan, stronger effect = lower value; at 10 µM unless noted. On the technique in general: Flow cytometry measures light scatter and fluorescence of single cells or particles in a stream.
The nature of assay [2]: CRL2098 osteosarcoma cell growth inhibition, synergistic combos for chromothripsis tumors, BGB or cisplatin IC20 combos (AID 1671454; in the data active = inhibition above about 80%;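 also: cells exposed for 96 h before readout; 0% = vehicle DMSO and 100% = killing by high DMSO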). Conditions: CRL2098 osteosarcoma cells, drug combinations, stronger effect = higher value.
Assay [3] can be described thus: HD-MB03 medulloblastoma cell growth inhibition, synergistic combos for chromothripsis tumors, BGB or cisplatin IC20 combos (AID 1671455; in the data active = inhibition above about 83%;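 also: 0% = vehicle DMSO and 100% = high DMSO as cytotoxic control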). Particulars: HD-MB03 medulloblastoma cells, stronger effect = higher value.
A short description of assay [4]: UWB1.289 ovarian carcinoma cell growth inhibition, synergistic combos for chromothripsis tumors, BGB or cisplatin combos (AID 1671456; in the data active = inhibition above about 80%;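 also: cells exposed to compound for four days; 0% = vehicle DMSO and 100% = killing by high DMSO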). Conditions: UWB1.289 ovarian carcinoma cells, stronger effect = higher value.
Assay [5] in a line: LFS_MB_2R medulloblastoma cell growth inhibition, synergistic combos for chromothripsis tumors, cisplatin combos (AID 1671457; in the data active = inhibition above about 80%;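 also: cells exposed to compound for four days before readout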). Particulars: LFS_MB_2R medulloblastoma cells, stronger effect = higher value.
The nature of assay [6]: UWB1.289_BRCA1 ovarian cancer growth, cell-based, BGB or cisplatin combinations (AID 1671459; in the data active = inhibition above about 80%). Conditions: UWB1.289 BRCA1 ovarian carcinoma, drug combinations, stronger effect = higher value.
Assay [7] can be described thus: human astrocyte viability loss, single and combined drugs, cytotoxicity control for chromothriptic childhood tumor combination screen, cell-based, BGB or cisplatin IC20 combos (AID 1671460; in the data active = inhibition above about 80%;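 also: cells exposed to compounds for 96 hours before viability readout; 0% = vehicle and 100% = killing control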). Conditions: Human astrocytes, drug combinations, stronger effect = higher value.
The nature of assay [8]: growth inhibition of DIPG glioma cells, dose response, cell-based, JHH-DIPG-1, MIPE4.0, CellTiter-Glo, qHTS (AID 1347062; cut-off not given, nearly all actives have AC50 up to about 27 µM;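 as to AC50: cells exposed to compound for two days before readout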). Conditions: JHH-DIPG-1 viability, CellTiter-Glo ATP luminescence. A general note: ATP-based viability assays read luminescence as a measure of living cells.
The subject of assay [9] is Aerobactin synthetase IucA (Klebsiella pneumoniae). The assay is described as follows: IucA aerobactin synthetase inhibitors, biochemical, Tocris library, absorbance (AID 1345561).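 Also: 100% = enzyme without compound and 0% = no enzyme.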 Conditions: purified IucA enzyme assay, absorbance (OD) read-out; stronger effect = lower value;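 tested at 8 µM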.
A short description of assay [10]: growth inhibition of DIPG glioma cells, dose response, cell-based, SU-DIPG-XVII, MIPE5.0, CellTiter-Glo, qHTS (AID 1347060; cut-off not given, nearly all actives have AC50 up to about 26 µM;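 as to AC50: cells exposed to compound for 48 hours before viability readout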). Conditions: SU-DIPG-XVII viability, CellTiter-Glo ATP luminescence.
The nature of assay [11]: viability loss in pontine glioma line – cell-based, SU-DIPG-XXV, MIPE5.0, CellTiter-Glo, qHTS, dose response (AID 1347065; cut-off not given, nearly all actives have AC50 up to about 26 µM;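 also: cells exposed to compound for 48 hours before ATP readout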). Conditions: CellTiter-Glo ATP luminescence.
A short description of assay [12]: JHH-DIPG-1 glioma cell viability, MIPE5.0 library, CellTiter-Glo luminescence, qHTS (AID 1347067; cut-off not given, nearly all actives have AC50 up to about 26 µM;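 also: cells exposed to compound for 48 hours before readout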). Particulars: JHH-DIPG-1 glioma viability, CellTiter-Glo ATP luminescence.
A short description of assay [13]: SU-DIPG-XXV glioma cell viability, MIPE5.0 library, qHTS (AID 1347068; cut-off not given, nearly all actives have IC50 up to about 30 µM;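 as to IC50: cells exposed to compound for 48 hours before viability readout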). A general note: qHTS replaces the single test concentration by a dilution series.
Assay [14] is described as follows: reducers of polyQ inclusions in PC12 cells, cell-based, NGF-treated PC12, GFPQ80 (AID 1614).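 Also: lower means fewer inclusions and 0 means no inclusions at all.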 Conditions: PC12 NGF-treated GFP-polyQ80 inclusion reduction.
Assay [15] is described as follows: antimalarial activity against Dd2 strain (AID 2302;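 active = growth inhibition above 50% at the single 2 µM test dose, taken to imply half-maximal potency below 2 µM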;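 also: 0% = DMSO untreated growth and 100% = chloroquine plus artemisinin killed control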). Particulars: P. falciparum Dd2 in RBCs, LDH growth readout, 72 h; at 2 µM; stronger effect = higher value.
A short description of assay [16]: HepG2 cytotoxicity, primary screen, cytotoxicity control for P. falciparum antimalarial project, cell-based, ATP luminescence (AID 2303;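 active = inhibition above 50%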;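 also: 0% = DMSO wells and 100% = digitonin-killed cells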). Conditions: HepG2 viability, 24-48 h, at 10 µM, stronger effect = higher value.
The target in assay [17] is Calcium-dependent protein kinase 1 (Plasmodium falciparum (isolate 3D7)) (UniProt P62344). The assay is described as follows: PfCDPK1 kinase inhibitors, biochemical, TCAMS library (AID 1159585; cut-off not given, nearly all actives have IC50 up to about 0.98 µM;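 also: inhibitors leave more ATP so luminescence rises with inhibition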). Particulars: recombinant PfCDPK1, Kinase-Glo ATP depletion luminescence.
Sequence of Calcium-dependent protein kinase 1 (Plasmodium falciparum (isolate 3D7)) (P62344 whole entry, looked up): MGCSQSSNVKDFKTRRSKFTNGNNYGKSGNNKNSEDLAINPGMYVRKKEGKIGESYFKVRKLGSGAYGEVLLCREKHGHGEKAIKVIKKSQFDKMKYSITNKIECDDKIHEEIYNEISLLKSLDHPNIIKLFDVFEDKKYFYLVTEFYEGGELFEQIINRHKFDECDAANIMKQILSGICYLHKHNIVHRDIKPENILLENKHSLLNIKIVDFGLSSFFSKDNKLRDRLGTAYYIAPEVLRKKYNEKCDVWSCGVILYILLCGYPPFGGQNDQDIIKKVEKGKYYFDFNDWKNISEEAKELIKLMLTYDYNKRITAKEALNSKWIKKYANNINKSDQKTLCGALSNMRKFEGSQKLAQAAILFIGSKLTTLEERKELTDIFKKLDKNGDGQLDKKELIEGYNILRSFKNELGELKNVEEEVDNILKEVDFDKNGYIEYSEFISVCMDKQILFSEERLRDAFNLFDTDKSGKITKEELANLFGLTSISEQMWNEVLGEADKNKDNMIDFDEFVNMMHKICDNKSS
The target of assay [18] is Plasmodium falciparum protein kinase 6 (PK6, PF3D7_1337100) (UniProt Q8IDW1). The assay is described as follows: PfPK6 kinase inhibitors, biochemical, TCAMS library (AID 1159586). Particulars: recombinant PfPK6, Kinase-Glo ATP depletion luminescence.
Sequence of Plasmodium falciparum protein kinase 6 (PK6, PF3D7_1337100) (Q8IDW1 1-305): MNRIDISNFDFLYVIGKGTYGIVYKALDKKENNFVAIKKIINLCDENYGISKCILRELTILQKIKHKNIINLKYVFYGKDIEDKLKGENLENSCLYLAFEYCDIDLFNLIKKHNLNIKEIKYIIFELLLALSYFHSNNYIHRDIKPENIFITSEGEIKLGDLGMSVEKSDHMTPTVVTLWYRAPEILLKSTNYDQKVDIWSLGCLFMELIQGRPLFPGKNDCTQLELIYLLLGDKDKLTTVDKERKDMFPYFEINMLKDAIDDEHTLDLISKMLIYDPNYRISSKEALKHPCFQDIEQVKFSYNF
Assay [19] concerns the target Protein kinase 7 (PK7), Plasmodium falciparum 3D7 (PF3D7_0213400) (UniProt Q7YTF7). In words: inhibition of Plasmodium PK7 catalytic activity – biochemical, TCAMS antimalarial set, Kinase-Glo luminescence (AID 1159587). Conditions: recombinant PfPK7, Kinase-Glo ATP depletion luminescence.
Assay [20] deals with Calcium-dependent protein kinase 4 (Plasmodium falciparum (isolate 3D7)) (UniProt Q8IBS5). The assay is described as follows: PfCDPK4 kinase inhibitors, biochemical, TCAMS library (AID 1159588; cut-off not given, nearly all actives have IC50 up to about 0.91 µM). Conditions: recombinant PfCDPK4, Kinase-Glo ATP depletion luminescence.
Sequence of Calcium-dependent protein kinase 4 (Plasmodium falciparum (isolate 3D7)) (Q8IBS5 whole entry, looked up): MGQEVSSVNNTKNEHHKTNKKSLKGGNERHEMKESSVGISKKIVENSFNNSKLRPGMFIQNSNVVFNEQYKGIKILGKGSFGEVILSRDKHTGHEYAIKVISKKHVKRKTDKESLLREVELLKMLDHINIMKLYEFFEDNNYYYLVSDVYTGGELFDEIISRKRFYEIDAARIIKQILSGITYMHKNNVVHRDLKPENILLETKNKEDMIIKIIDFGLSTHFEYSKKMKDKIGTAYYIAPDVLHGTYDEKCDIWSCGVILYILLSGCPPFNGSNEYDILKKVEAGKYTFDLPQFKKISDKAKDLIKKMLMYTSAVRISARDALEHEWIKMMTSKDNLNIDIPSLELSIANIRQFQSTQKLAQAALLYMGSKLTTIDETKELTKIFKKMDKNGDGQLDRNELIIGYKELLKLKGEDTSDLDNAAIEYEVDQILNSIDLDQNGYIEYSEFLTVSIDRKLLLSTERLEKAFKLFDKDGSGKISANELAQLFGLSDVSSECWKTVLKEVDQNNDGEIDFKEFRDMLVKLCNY

Sequence of Protein kinase 7 (PK7), Plasmodium falciparum 3D7 (PF3D7_0213400) (Q7YTF7 1-343): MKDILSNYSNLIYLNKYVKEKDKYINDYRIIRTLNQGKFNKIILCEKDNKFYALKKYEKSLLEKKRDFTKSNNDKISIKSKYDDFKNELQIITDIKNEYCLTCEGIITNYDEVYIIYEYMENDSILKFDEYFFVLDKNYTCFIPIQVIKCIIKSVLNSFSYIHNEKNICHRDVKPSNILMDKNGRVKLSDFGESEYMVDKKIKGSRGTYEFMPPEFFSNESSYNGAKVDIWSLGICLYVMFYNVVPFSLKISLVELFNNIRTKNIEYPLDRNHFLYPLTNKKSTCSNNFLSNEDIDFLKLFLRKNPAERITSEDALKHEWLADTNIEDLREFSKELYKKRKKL

As to `c1ccc(C2CC2)c(OCC2=NCCN2)c1`, the fold fluorescence in assay [1] was 4.38 [at 231.2 µM] (inactive).

With `CCCCC/C=C\C/C=C\C/C=C\C/C=C\CCCC(=O)NCC(=O)O`, the fold fluorescence in [1] was 3.73 (inactive).

For `Cn1c(CCCC(=O)O)nc2cc(N(CCCl)CCCl)ccc21`, the inhibition in [2] (at 0.5 µM) was -98.8% (inactive); in assay [2] (measured here: combination with BGB at IC20, at 0.5 µM) it was -103%; in assay [2] (measured here: combination with cisplatin at IC20, at 0.5 µM), -129%; in [3] (at 0.5 µM), -13.4% (inactive); in assay [3] (measured here: combo with BGB at IC20, at 0.5 µM), -11.1%; in assay [3] (measured here: combo with cisplatin at IC20, at 0.5 µM), -20.4%. Moreover, the inhibition in [4] (at 0.5 µM) was -2.34% (inactive); in assay [4] (measured here: inhibition with BGB combination, at 0.05 µM), -13.2%; in [4] (measured here: inhibition with cisplatin combination, at 0.05 µM), -10.4%; in assay [5] (at 0.5 µM) it was -14.6% (inactive); in assay [5] (measured here: combination with cisplatin, at 0.5 µM), -2.61%; in [5] (measured here: combination with cisplatin, at 5 µM) it was -14.7%. In addition, the inhibition is -2.78% in assay [6] (BGB combination, concentration series, at 5 µM); -6.91% (inactive) in assay [6] (at 0.5 µM); -6.97% in [6] (cisplatin combination, concentration series, at 5 µM); -9.57% (inactive) in assay [7] (at 0.5 µM); -2.95% in assay [7] (measured here: combo with BGB IC20, at 0.5 µM); -20% in assay [7] (measured here: combo with cisplatin IC20, at 0.5 µM).

As to `CN(C)CCc1ccc(O)cc1`, the call in assay [8] was inactive.

As for `COc1ccc2c(c1OC)CN1CCc3cc4c(cc3C1C2)OCO4` (configuration not stated), the AC50 in [8] is 14800 nM (active).

With `CN1C[C@H](CNC(=O)OCc2ccccc2)C[C@@H]2c3cccc4c3c(cn4C)C[C@H]21`, in [9], the remaining activity was 86.6% (inactive).

With `COc1cccc2c1C(=O)c1c(O)c3c(c(O)c1C2=O)C[C@@](O)(C(=O)CO)CC3OC1CC(N2CCOC(OC)C2)C(O)C(C)O1` (some centres not stated), the AC50 in assay [10] was 4.17 nM (active); in [11], 23.5 nM (active); in [12], 14.8 nM (active). Moreover, the IC50 in assay [13] is 332 nM (active).

`O=C1CC[C@@]2(O)[C@H]3Cc4ccc(O)c5c4[C@@]2(CCN3CC2CC2)[C@H]1O5`: the result in assay [10], in assay [11], in assay [12] and in assay [13] was inactive.

Consider `FC(F)(F)c1cccc(N2CCNCC2)c1`, for which the inclusion score in [14] was 2.

For `O=c1ccc2cc(O[C@@H]3O[C@H](CO)[C@@H](O)[C@H](O)[C@H]3O)c(O)cc2o1`, the inclusion score in assay [14] was 2.

Take `Cc1nccc2c1[nH]c1ccccc12`: the remaining activity in assay [9] is 108% (inactive).

For the compound `C=C[C@H]1CN2CC[C@H]1C[C@@H]2[C@@H](O)c1ccnc2ccccc12`, in [15], the growth inhibition was 2% (inactive). Besides, the inhibition in assay [16] is -7% (inactive). Further, the result in assay [17], in [18], in assay [19] and in assay [20] was inactive.

On to `C=CCN1CC[C@]23c4c5ccc(O)c4O[C@H]2C(=O)CC[C@@]3(O)[C@H]1C5`, for which the remaining activity in assay [9] was 101% (inactive).

`C=C[C@H]1CN2CC[C@H]1C[C@H]2[C@H](O)c1ccnc2ccccc12`: the inclusion score in assay [14] was determined as 2. Besides, the growth inhibition in [15] was 3% (inactive). Further, the inhibition in assay [16] was 9% (inactive). Further, the outcome in assay [17], in assay [18], in assay [19] and in assay [20] was inactive.

In the case of `CC[C@H]1CN2CC[C@H]1C[C@@H]2[C@@H](O)c1ccnc2ccc(OC)cc12`, the growth inhibition in [15] was 95% (active). Moreover, the inhibition in [16] was -3% (inactive). Moreover, the outcome in assay [17], in [18], in assay [19] and in assay [20] was inactive.

For the compound `O=c1c2ccccc2[se]n1-c1ccccc1`, the fold fluorescence in [1] was 9.59 [at 182.4 µM] (inactive).

On to `CC[C@@H](CO)NC(=O)[C@@H]1C=C2c3cccc4[nH]cc(c34)C[C@H]2N(C)C1`, for which the inclusion score in [14] was 2. For the same compound, in [9], the remaining activity is 127% (inactive).

Consider `CC(C)CC(N(C)C)C1(c2ccc(Cl)cc2)CCC1` (configuration not stated), for which the compound was called inactive in assay [10], in assay [8], in [11], in [12] and in [13].
